Assay results from PubChem BioAssay (NCI).
Compounds without any hit were thinned out: in the full panel of roughly 79,000, 15% have a hit. Cut-off read from the data, not from the text of the source: active = growth inhibition above about 70%; inactive = the rest.

Experiments:
[1] = NCI Yeast Anticancer Drug Screen. Data for the rad50 strain (AID 155);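 note: 0% = growth of vehicle-only cultures of the same strain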; conditions: S. cerevisiae rad50 strain growth inhibition; at 50.0 µM; hits give high values
Summary of the method: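 Readout: growth inhibition relative to vehicle-treated cultures. Compound exposure was carried out in a genetically defined yeast strain deficient in DNA damage repair.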

[2] = NCI Yeast Anticancer Drug Screen. Data for the mec2-1 strain (AID 157); conditions: S. cerevisiae mec2-1 strain, at 50.0 µM, hits give high values
Summary of the method: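 Vehicle-treated cultures served as reference for growth inhibition of compound-exposed mec2-1 yeast.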

[3] = NCI Yeast Anticancer Drug Screen. Data for the sgs1 mgt1 strain (AID 161);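 note: 0% = growth of cultures given vehicle only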; conditions: S. cerevisiae sgs1 mgt1 strain, at 50.0 µM, hits give high values
Summary of the method: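 Test agents were incubated with a DNA-repair-mutant yeast strain. Growth was then read and compared against vehicle-treated controls.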

[4] = NCI Yeast Anticancer Drug Screen. Data for the cln2 rad14 strain (AID 165);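 note: 0% = growth equal to vehicle treated cultures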; conditions: S. cerevisiae cln2 rad14 strain, at 50.0 µM, hits give high values
Summary of the method: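 Each compound was tested on cln2 rad14 yeast. Inhibition of growth was calculated against vehicle-exposed controls.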

[5] = NCI Yeast Anticancer Drug Screen. Data for the bub3 strain (AID 167); conditions: S. cerevisiae bub3 mutant strain, at 50.0 µM, hits give high values
Summary of the method: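 Readout: yeast growth inhibition, expressed relative to vehicle-only wells. The test organism is a mutant strain from a panel with lesions in DNA repair or checkpoint genes.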

[6] = NCI Yeast Anticancer Drug Screen. Data for the mlh1 rad18 strain (AID 175); conditions: S. cerevisiae mlh1 rad18 strain growth inhibition; at 50.0 µM; hits give high values
Summary of the method: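 Vehicle-treated cultures served as the reference for growth inhibition in a yeast strain carrying DNA damage repair alterations exposed to each compound.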

Measured: growth inhibition

O=C(Nc1ccc(Cl)cc1)Nc1nnc2nc(C3(c4nc5nnc(NC(=O)Nc6ccc(Cl)cc6)n5[nH]c4=O)CCCC3=O)c(=O)[nH]n12
inactive: [1] -23.3% | [2] -19.5% | [3] -11.7% | [4] -32.2% | [5] 10.9% | [6] -2.75%

BrC=C1c2ccccc2-c2ccccc21
inactive: [1] 5.45% | [2] -7.35% | [3] 3.9% | [4] 22.6% | [5] 2.35% | [6] 4.55%

COc1ccc2ccccc2c1C(Cc1ccccc1)NCCO (stereo not given)
inactive: [1] -17.2% | [2] -20.4% | [3] -2.3% | [4] -4.95% | [5] -0.55% | [6] -2.75%

OCCCCC1COC(c2ccccc2)O1 (stereo not given)
inactive: [1] 2.55% | [2] -14.6% | [3] -10.9% | [4] -35% | [5] -16.6% | [6] 1.1%

COc1ccc(C2C3=C(COC3=O)OC(C)(C)Oc3cc4c(cc32)OCO4)cc1 (stereo not given)
inactive: [1] -3% | [2] 0.85% | [3] 13.7% | [4] 6.5% | [5] 36.1% | [6] -19.9%

CC(C)(C)OC(=O)NC(CCCCNC(=O)OCc1ccccc1)C(=O)NCCNc1ccc(NCCNC(=O)C(CCCCNC(=O)OCc2ccccc2)NC(=O)OC(C)(C)C)c2c1C(=O)c1ccccc1C2=O (stereo not given)
inactive: [1] -3.7% | [2] 0.1% | [3] -27.4% | [4] -1.4% | [5] -31.6% | [6] -52.8%

CCN(CC)CCC1CCCCN1CC(=O)N1c2cc(Cl)ccc2NC(=O)CC1C (stereo not given)
inactive: [1] 24.9% | [2] 0.8% | [3] 15.1% | [4] -6.45% | [5] 1.3% | [6] 20.6%

CC(C)(C)N1CCC(=O)C1=O
inactive: [1] 23.8% | [2] 22.9% | [3] 1.85% | [4] 7.85% | [5] 5.85% | [6] 17.8%

O=C(CN1C(=O)CC(NC(=O)OCc2ccccc2)C1=O)NCC(=O)Oc1ccc([N+](=O)[O-])cc1 (stereo not given)
inactive: [1] 31.6% | [2] 20.9% | [3] 26.9% | [4] 7.7% | [5] 4% | [6] 22.1%

Cc1ccc(CC2CC(=O)c3ccccc3C2=O)cc1 (stereo not given)
inactive: [1] -7.6% | [2] 2.95% | [3] -4.55% | [4] -13.9% | [5] 3.65% | [6] -16.4%

O=c1[nH]c(Nc2nc3ccccc3[nH]2)nc(O)c1-c1ccccc1
inactive: [1] -2.85% | [2] -14% | [3] -23.2% | [4] -6.7% | [5] -6.05% | [6] -28.6%

O=C(Nc1ccc(Cl)cc1)c1cccnc1
inactive: [1] 10.1% | [2] -10.7% | [3] 32.8% | [4] -8.5% | [5] 34.4% | [6] 15.6%

CC(c1ccccc1)C(C)c1ccccc1 (stereo not given)
inactive: [1] 12.7% | [2] -10.2% | [3] -16.6% | [4] -72.5% | [5] 7.6% | [6] -8.65%

CN(C)c1ccc(/C=C/c2nc3ccc(Cl)cc3[nH]2)cc1
inactive: [1] -5.55% | [2] 0.1% | [3] -1.9% | [4] 5.75% | [5] -8.2% | [6] -14.1%

Nc1ccc(C(=O)O)c(N)c1
inactive: [1] -4.35% | [2] 1.45% | [3] -14.1% | [4] -40.3% | [5] -22.5% | [6] -1.1%

Cn1c(=O)c2c(nc(CCC(N)=O)n2C)n(C)c1=O
inactive: [1] -1.35% | [2] -20.9% | [3] 8.25% | [4] -14.8% | [5] 11.8% | [6] 12.7%

CCOC(=O)CNC(=O)CNC(=O)CNC(=O)CN
inactive: [1] 0.1% | [2] 2.5% | [3] 15.8% | [4] -20.4% | [5] -3.85% | [6] -16.6%

CN=C(NC(=S)N(C)C)N(C)C
inactive: [1] -4.3% | [2] -6.85% | [3] -9.4% | [4] -7.85% | [5] -14.1% | [6] 2.75%

O=c1[nH]c(=O)c2nnoc2[nH]1
inactive: [1] 12.4% | [2] 7.65% | [3] 4.55% | [4] -20.2% | [5] 7.4% | [6] -16.5%

O=C(/C=C\c1ccccc1)C(C(=O)/C=C/c1ccccc1)C(=O)c1ccccc1 (stereo not given)
inactive: [1] -1.5% | [2] -3.05% | [3] 3.15% | [4] 14.9% | [5] -1.25% | [6] 32.8%
